# In the supplement of paper PMC4466140:
# B1: unnamed (peptide)
# chain: RRLRDKYKLPIVDAD
# What was measured:
# Experiment in all cases: SPOT peptide array binding signal intensity (averaged, normalized) (arbitrary units (background-subtracted, floor 0; scale differs between SH3 domains)); higher = stronger binding of the SH3 domain to the peptide
# AgAbp1 = target: AgAbp1
# Procedure: (§1)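 GST-tagged SH3 domains from S. cerevisiae (Sc), A. gossypii (Ag), C. albicans (Ca) and S. pombe (Sp) were incubated at 10 ug/ml overnight at 4 C on cellulose SPOT membranes carrying 292 synthetic 15-mer peptides mined from the S. cerevisiae proteome (cysteines replaced by serines). Binding was detected with anti-GST antibody, HRP secondary and chemiluminescence, quantified with Genespotter, and reported as normalized spot intensities averaged over biological replicates.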
# AgBbc1 = target: AgBbc1
# Procedure: as §1
# AgBem1-D1 = target: AgBem1-D1
# Procedure: as §1
# AgBzz1-D1 = target: AgBzz1-D1
# Procedure: as §1
# AgBzz1-D2 = target: AgBzz1-D2
# Procedure: as §1
# AgCyk3 = target: AgCyk3
# Procedure: as §1
# AgFus1 = target: AgFus1
# Procedure: as §1
# AgHof1 = target: AgHof1
# Procedure: as §1
# AgHse1 = target: AgHse1
# Procedure: as §1
# AgLsb1 = target: AgLsb1
# Procedure: as §1
# AgLsb4 = target: AgLsb4
# Procedure: as §1
# AgMyo5 = target: AgMyo5
# Procedure: as §1
# AgNbp2 = target: AgNbp2
# Procedure: as §1
# AgRvs167 = target: AgRvs167
# Procedure: as §1
# AgSho1 = target: AgSho1
# Procedure: as §1
# AgSla1-D1-D2 = target: AgSla1-D1-D2
# Procedure: as §1
# AgSla1-D3 = target: AgSla1-D3
# Procedure: as §1
# CaAbp1-D1 = target: CaAbp1-D1
# Procedure: as §1
# CaAbp1-D2 = target: CaAbp1-D2
# Procedure: as §1
# CaBbc1 = target: CaBbc1
# Procedure: as §1
# CaBem1-D1 = target: CaBem1-D1
# Procedure: as §1
# CaBzz1-D1 = target: CaBzz1-D1
# Procedure: as §1
# CaBzz1-D2 = target: CaBzz1-D2
# Procedure: as §1
# CaCyk3 = target: CaCyk3
# Procedure: as §1
# CaFus1 = target: CaFus1
# Procedure: as §1
# CaHof1 = target: CaHof1
# Procedure: as §1
# CaHse1 = target: CaHse1
# Procedure: as §1
# CaLsb1 = target: CaLsb1
# Procedure: as §1
# CaLsb4 = target: CaLsb4
# Procedure: as §1
# CaMyo5 = target: CaMyo5
# Procedure: as §1
# CaNbp2 = target: CaNbp2
# Procedure: as §1
# CaRvs167 = target: CaRvs167
# Procedure: as §1
# CaRvs167-3 = target: CaRvs167-3
# Procedure: as §1
# CaSho1 = target: CaSho1
# Procedure: as §1
# CaSla1-D1-D2 = target: CaSla1-D1-D2
# Procedure: as §1
# CaSla1-D3 = target: CaSla1-D3
# Procedure: as §1
# ScAbp1 = target: ScAbp1
# Procedure: as §1
# ScBbc1 = target: ScBbc1
# Procedure: as §1
# ScBem1-D1 = target: ScBem1-D1
# Procedure: as §1
# ScBzz1-D1 = target: ScBzz1-D1
# Procedure: as §1
# ScBzz1-D2 = target: ScBzz1-D2
# Procedure: as §1
# ScCyk3 = target: ScCyk3
# Procedure: as §1
# ScFus1 = target: ScFus1
# Procedure: as §1
# ScHof1 = target: ScHof1
# Procedure: as §1
# ScHse1 = target: ScHse1
# Procedure: as §1
# ScLsb1 = target: ScLsb1
# Procedure: as §1
# ScLsb2 = target: ScLsb2
# Procedure: as §1
# ScLsb3 = target: ScLsb3
# Procedure: as §1
# ScLsb4 = target: ScLsb4
# Procedure: as §1
# ScMyo3 = target: ScMyo3
# Procedure: as §1
# ScMyo5 = target: ScMyo5
# Procedure: as §1
# ScNbp2 = target: ScNbp2
# Procedure: as §1
# ScPex13 = target: ScPex13
# Procedure: as §1
# ScRvs167 = target: ScRvs167
# Procedure: as §1
# ScSho1 = target: ScSho1
# Procedure: as §1
# ScSla1-D1-D2 = target: ScSla1-D1-D2
# Procedure: as §1
# ScSla1-D3 = target: ScSla1-D3
# Procedure: as §1
# SpAbp1-D1 = target: SpAbp1-D1
# Procedure: as §1
# SpBbc1 = target: SpBbc1
# Procedure: as §1
# SpBzz1-D1 = target: SpBzz1-D1
# Procedure: as §1
# SpBzz1-D2 = target: SpBzz1-D2
# Procedure: as §1
# SpCyk3 = target: SpCyk3
# Procedure: as §1
# SpHof1 = target: SpHof1
# Procedure: as §1
# SpHof1-2 = target: SpHof1-2
# Procedure: as §1
# SpHof1-3 = target: SpHof1-3
# Procedure: as §1
# SpHse1 = target: SpHse1
# Procedure: as §1
# SpLsb1 = target: SpLsb1
# Procedure: as §1
# SpLsb4 = target: SpLsb4
# Procedure: as §1
# SpMyo1 = target: SpMyo1
# Procedure: as §1
# SpNbp2 = target: SpNbp2
# Procedure: as §1
# SpPex13 = target: SpPex13
# Procedure: as §1
# SpRvs167 = target: SpRvs167
# Procedure: as §1
# SpSla1-D1-D2 = target: SpSla1-D1-D2
# Procedure: as §1
# SpSla1-D3 = target: SpSla1-D3
# Procedure: as §1
binder,measurement,setting,value
B1,SPOT peptide array binding signal intensity,AgAbp1,38
same,SPOT peptide array binding signal intensity,AgBbc1,20.8
same,SPOT peptide array binding signal intensity,AgBem1-D1,52
same,SPOT peptide array binding signal intensity,AgBzz1-D1,32
same,SPOT peptide array binding signal intensity,AgBzz1-D2,61.5
same,SPOT peptide array binding signal intensity,AgCyk3,1
same,SPOT peptide array binding signal intensity,AgFus1,163
same,SPOT peptide array binding signal intensity,AgHof1,17
same,SPOT peptide array binding signal intensity,AgHse1,748
same,SPOT peptide array binding signal intensity,AgLsb1,6
same,SPOT peptide array binding signal intensity,AgLsb4,18
same,SPOT peptide array binding signal intensity,AgMyo5,0.75
same,SPOT peptide array binding signal intensity,AgNbp2,63
same,SPOT peptide array binding signal intensity,AgRvs167,3.33
same,SPOT peptide array binding signal intensity,AgSho1,83
same,SPOT peptide array binding signal intensity,AgSla1-D1-D2,299
same,SPOT peptide array binding signal intensity,AgSla1-D3,3
same,SPOT peptide array binding signal intensity,CaAbp1-D1,311
same,SPOT peptide array binding signal intensity,CaAbp1-D2,326
same,SPOT peptide array binding signal intensity,CaBbc1,13
same,SPOT peptide array binding signal intensity,CaBem1-D1,5.5
same,SPOT peptide array binding signal intensity,CaBzz1-D1,180
same,SPOT peptide array binding signal intensity,CaBzz1-D2,34.5
same,SPOT peptide array binding signal intensity,CaCyk3,3
same,SPOT peptide array binding signal intensity,CaFus1,318
same,SPOT peptide array binding signal intensity,CaHof1,0.5
same,SPOT peptide array binding signal intensity,CaHse1,12.2
same,SPOT peptide array binding signal intensity,CaLsb1,1
same,SPOT peptide array binding signal intensity,CaLsb4,13
same,SPOT peptide array binding signal intensity,CaMyo5,1.5
same,SPOT peptide array binding signal intensity,CaNbp2,102
same,SPOT peptide array binding signal intensity,CaRvs167,5.5
same,SPOT peptide array binding signal intensity,CaRvs167-3,42.5
same,SPOT peptide array binding signal intensity,CaSho1,241
same,SPOT peptide array binding signal intensity,CaSla1-D1-D2,5
same,SPOT peptide array binding signal intensity,CaSla1-D3,1.75
same,SPOT peptide array binding signal intensity,ScAbp1,14.5
same,SPOT peptide array binding signal intensity,ScBbc1,8.5
same,SPOT peptide array binding signal intensity,ScBem1-D1,26
same,SPOT peptide array binding signal intensity,ScBzz1-D1,18
same,SPOT peptide array binding signal intensity,ScBzz1-D2,23
same,SPOT peptide array binding signal intensity,ScCyk3,22
same,SPOT peptide array binding signal intensity,ScFus1,115
same,SPOT peptide array binding signal intensity,ScHof1,1
same,SPOT peptide array binding signal intensity,ScHse1,1110
same,SPOT peptide array binding signal intensity,ScLsb1,9
same,SPOT peptide array binding signal intensity,ScLsb2,7.5
same,SPOT peptide array binding signal intensity,ScLsb3,90
same,SPOT peptide array binding signal intensity,ScLsb4,8
same,SPOT peptide array binding signal intensity,ScMyo3,2.5
same,SPOT peptide array binding signal intensity,ScMyo5,1.5
same,SPOT peptide array binding signal intensity,ScNbp2,90
same,SPOT peptide array binding signal intensity,ScPex13,0.5
same,SPOT peptide array binding signal intensity,ScRvs167,3.33
same,SPOT peptide array binding signal intensity,ScSho1,411
same,SPOT peptide array binding signal intensity,ScSla1-D1-D2,36.5
same,SPOT peptide array binding signal intensity,ScSla1-D3,13
same,SPOT peptide array binding signal intensity,SpAbp1-D1,88.5
same,SPOT peptide array binding signal intensity,SpBbc1,0.75
same,SPOT peptide array binding signal intensity,SpBzz1-D1,56
same,SPOT peptide array binding signal intensity,SpBzz1-D2,0.5
same,SPOT peptide array binding signal intensity,SpCyk3,2.5
same,SPOT peptide array binding signal intensity,SpHof1,54.5
same,SPOT peptide array binding signal intensity,SpHof1-2,12
same,SPOT peptide array binding signal intensity,SpHof1-3,318
same,SPOT peptide array binding signal intensity,SpHse1,346
same,SPOT peptide array binding signal intensity,SpLsb1,49.2
same,SPOT peptide array binding signal intensity,SpLsb4,44
same,SPOT peptide array binding signal intensity,SpMyo1,1.25
same,SPOT peptide array binding signal intensity,SpNbp2,105
same,SPOT peptide array binding signal intensity,SpPex13,9
same,SPOT peptide array binding signal intensity,SpRvs167,0.833
same,SPOT peptide array binding signal intensity,SpSla1-D1-D2,3
same,SPOT peptide array binding signal intensity,SpSla1-D3,6
